Measured values reported in ChEMBL document CHEMBL2218924, “A broad activity screen in support of a chemogenomic map for kinase signalling research and drug discovery” (Biochem J, 2013).

biological target: T1, Testis-specific serine/threonine-protein kinase 1 (Homo sapiens) (UniProt Q9BXA7); details: at 1 µM
T1 sequence (whole entry): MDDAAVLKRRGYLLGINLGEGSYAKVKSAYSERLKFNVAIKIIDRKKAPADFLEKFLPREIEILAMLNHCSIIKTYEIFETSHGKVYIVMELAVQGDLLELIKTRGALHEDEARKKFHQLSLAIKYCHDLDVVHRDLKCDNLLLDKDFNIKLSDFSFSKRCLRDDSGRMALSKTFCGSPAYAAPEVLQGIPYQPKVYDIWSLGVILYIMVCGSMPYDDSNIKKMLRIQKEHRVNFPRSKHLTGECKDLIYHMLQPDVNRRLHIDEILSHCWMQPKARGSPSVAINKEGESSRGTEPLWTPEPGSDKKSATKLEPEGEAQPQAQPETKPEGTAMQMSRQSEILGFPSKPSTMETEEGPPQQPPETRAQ

| Structure (SMILES) | residual activity |
| --- | --- |
| O=C(O)c1ccc2c3c1cccc3c(=O)n1c3ccccc3nc21 | 106% |
| Nc1ccc2ncnc(NCCc3ccc(Oc4ccccc4)cc3)c2c1 | 89% |
| O=C(Nc1cccc(Nc2nccc(Nc3cccc(C(F)(F)F)c3)n2)c1)C1CC1 | 94% |
| N#Cc1cnc2cnc(NCc3cccnc3)cc2c1Nc1ccc(F)c(Cl)c1 | 0% |
| Ic1cccc(CSc2nnc(-c3ccncc3)o2)c1 | 78% |
| CN(C)CCCn1cc(C2=C(c3c[nH]c4ccccc34)C(=O)NC2=O)c2ccccc21 | 86% |
| O=C1NC(=O)/C(=C/c2ccc3c(c2)OC(F)(F)O3)S1 | 99% |
| Oc1c2ccccc2c2c3c(cccc13)N=N2 | 75% |
| CO[C@H]1C[C@@H]2CC[C@@H](C)[C@@](O)(O2)C(=O)C(=O)N2CCCC[C@H]2C(=O)O[C@H]([C@H](C)C[C@@H]2CC[C@@H](O)[C@H](OC)C2)CC(=O)[C@H](C)/C=C(\C)[C@@H](O)[C@@H](OC)C(=O)[C@H](C)C[C@H](C)/C=C/C=C/C=C/1C | 86% |
| Cc1cc(Nc2nc(-c3ccccc3)nc3ccccc23)n[nH]1 | 72% |
| COc1cc2ncnc(N3CCN(C(=O)Nc4ccc(Oc5ccccc5)cc4)CC3)c2cc1OC | 88% |
| Cc1nc2cc3nc(-c4cccs4)cnc3cc2n1C | 102% |
| CCC(=O)Nc1ccc2ncnc(Nc3cccc(Br)c3)c2c1 | 93% |
| CC#CC(=O)Nc1cc2c(Nc3ccc(F)c(Cl)c3)ncnc2cn1 | 98% |
| Cn1cnc2cc3c(Nc4cccc(Br)c4)ncnc3cc21 | 99% |

biological target: T1, Testis-specific serine/threonine-protein kinase 1 (Homo sapiens); details: at 10 µM

| Structure (SMILES) | residual activity |
| --- | --- |
| Nc1nc(Nc2ccc(S(N)(=O)=O)cc2)nn1C(=S)Nc1c(F)cccc1F | 12% |
| NC(=O)c1ccc2[nH]c(-c3ccc(Oc4ccc(Cl)cc4)cc3)nc2c1 | 80% |
| CC(=O)c1ccc(N2CCOCC2)cc1O | 94% |
| CO[C@H]1[C@@H](OC)C[C@H](C)[C@@H](OC)C2=CC(=O)C=C(NC(=O)/C(C)=C/C=C/[C@H](OC)[C@@H](OC(N)=O)/C(C)=C/[C@@H]1C)C2=O | 88% |
| N#CC(C#N)=C(N)/C(C#N)=C/c1ccc(O)cc1 | 96% |
| O=C1Nc2cc(Br)ccc2/C1=C1/Nc2ccccc2/C1=N\O | 90% |
| c1ccc(-c2n[nH]c3c2oc2ccccc23)cc1 | 82% |
| COc1cc2ncnc(Nc3ccc(NC(=O)c4ccccc4)cc3)c2cc1OC | 92% |
| COc1cc2ncc(-c3ccccc3)nc2cc1OC | 92% |
| COc1cc2ncnc(Nc3ccc(Oc4ccccc4)cc3)c2cc1OC | 93% |
| CN(C)c1ccc(/C=C2\C(=O)Nc3ccccc32)cc1 | 101% |
| O=C1Nc2ccccc2/C1=C1/Nc2ccccc2/C1=N\OCCC(O)CO (centres undefined) | 69% |
| Oc1ccc(-c2nc(-c3ccc(F)cc3)c(-c3ccncc3)[nH]2)cc1 | 83% |
| COc1ccc(C(=O)Nc2sc3c(c2C(N)=O)CCCC3)cc1OC | 75% |
| N#CCCc1ccc2c(c1)-c1[nH]c3ccc([N+](=O)[O-])cc3c1CC(=O)N2 | 21% |
| CCN(CC)C(=O)c1ccc(Nc2nc(OCC3CCCCC3)c3nc[nH]c3n2)cc1 | 2% |
| C[C@@H](N)[C@H]1CC[C@H](C(=O)Nc2ccncc2)CC1 | 90% |

| Structure (SMILES) | residual activity |
| --- | --- |
| N#C/C(=C(\N)Sc1ccc(N)cc1)c1ccccc1C(F)(F)F | 82% |
| c1ccc2c(-c3ccncc3)c[nH]c2c1 | 89% |
| O=C(O)c1ccc2c3c1cccc3c(=O)n1c3ccccc3nc21 | 79% |
| Nc1ccc2ncnc(NCCc3ccc(Oc4ccccc4)cc3)c2c1 | 58% |
| O=C(Nc1cccc(Nc2nccc(Nc3cccc(C(F)(F)F)c3)n2)c1)C1CC1 | 64% |
| N#Cc1cnc2cnc(NCc3cccnc3)cc2c1Nc1ccc(F)c(Cl)c1 | -1% |
| Ic1cccc(CSc2nnc(-c3ccncc3)o2)c1 | 86% |
| CN(C)CCCn1cc(C2=C(c3c[nH]c4ccccc34)C(=O)NC2=O)c2ccccc21 | 37% |
| O=C1NC(=O)/C(=C/c2ccc3c(c2)OC(F)(F)O3)S1 | 91% |
| Oc1c2ccccc2c2c3c(cccc13)N=N2 | 49% |
| CO[C@H]1C[C@@H]2CC[C@@H](C)[C@@](O)(O2)C(=O)C(=O)N2CCCC[C@H]2C(=O)O[C@H]([C@H](C)C[C@@H]2CC[C@@H](O)[C@H](OC)C2)CC(=O)[C@H](C)/C=C(\C)[C@@H](O)[C@@H](OC)C(=O)[C@H](C)C[C@H](C)/C=C/C=C/C=C/1C | 80% |
| Cc1cc(Nc2nc(-c3ccccc3)nc3ccccc23)n[nH]1 | 25% |
| COc1cc2ncnc(N3CCN(C(=O)Nc4ccc(Oc5ccccc5)cc4)CC3)c2cc1OC | 76% |
| Cc1nc2cc3nc(-c4cccs4)cnc3cc2n1C | 85% |
| CCC(=O)Nc1ccc2ncnc(Nc3cccc(Br)c3)c2c1 | 90% |
| CC#CC(=O)Nc1cc2c(Nc3ccc(F)c(Cl)c3)ncnc2cn1 | 81% |
| Cn1cnc2cc3c(Nc4cccc(Br)c4)ncnc3cc21 | 96% |

biological target: T2, Testis-specific serine/threonine-protein kinase 2 (Homo sapiens) (UniProt Q96PF2); details: at 10 µM
T2 sequence (whole entry): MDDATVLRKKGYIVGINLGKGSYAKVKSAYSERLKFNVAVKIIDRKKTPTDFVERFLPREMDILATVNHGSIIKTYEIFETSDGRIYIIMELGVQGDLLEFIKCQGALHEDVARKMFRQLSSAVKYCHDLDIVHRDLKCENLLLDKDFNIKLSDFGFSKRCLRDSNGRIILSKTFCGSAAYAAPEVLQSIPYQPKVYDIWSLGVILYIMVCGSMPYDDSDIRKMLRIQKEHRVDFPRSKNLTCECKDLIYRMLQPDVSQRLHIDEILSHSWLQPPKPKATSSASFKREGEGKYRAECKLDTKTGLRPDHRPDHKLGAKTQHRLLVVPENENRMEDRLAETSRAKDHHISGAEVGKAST

| Structure (SMILES) | residual activity |
| --- | --- |
| Nc1nc(Nc2ccc(S(N)(=O)=O)cc2)nn1C(=S)Nc1c(F)cccc1F | 12% |
| NC(=O)c1ccc2[nH]c(-c3ccc(Oc4ccc(Cl)cc4)cc3)nc2c1 | 95% |
| CC(=O)c1ccc(N2CCOCC2)cc1O | 104% |
| CO[C@H]1[C@@H](OC)C[C@H](C)[C@@H](OC)C2=CC(=O)C=C(NC(=O)/C(C)=C/C=C/[C@H](OC)[C@@H](OC(N)=O)/C(C)=C/[C@@H]1C)C2=O | 75% |
| O=C1Nc2cc(Br)ccc2/C1=C1/Nc2ccccc2/C1=N\O | 62% |
| c1ccc(-c2n[nH]c3c2oc2ccccc23)cc1 | 96% |
| COc1cc2ncnc(Nc3ccc(NC(=O)c4ccccc4)cc3)c2cc1OC | 96% |
| COc1cc2ncc(-c3ccccc3)nc2cc1OC | 84% |
| COc1cc2ncnc(Nc3ccc(Oc4ccccc4)cc3)c2cc1OC | 111% |
| CN(C)c1ccc(/C=C2\C(=O)Nc3ccccc32)cc1 | 97% |
| Oc1ccc(-c2nc(-c3ccc(F)cc3)c(-c3ccncc3)[nH]2)cc1 | 113% |
| COc1ccc(C(=O)Nc2sc3c(c2C(N)=O)CCCC3)cc1OC | 85% |
| CCN(CC)C(=O)c1ccc(Nc2nc(OCC3CCCCC3)c3nc[nH]c3n2)cc1 | 14% |
| C[C@@H](N)[C@H]1CC[C@H](C(=O)Nc2ccncc2)CC1 | 99% |
| N#C/C(=C(\N)Sc1ccc(N)cc1)c1ccccc1C(F)(F)F | 67% |
| c1ccc2c(-c3ccncc3)c[nH]c2c1 | 95% |
| O=C(O)c1ccc2c3c1cccc3c(=O)n1c3ccccc3nc21 | 108% |
| Nc1ccc2ncnc(NCCc3ccc(Oc4ccccc4)cc3)c2c1 | 98% |
| O=C(Nc1cccc(Nc2nccc(Nc3cccc(C(F)(F)F)c3)n2)c1)C1CC1 | 78% |
| N#Cc1cnc2cnc(NCc3cccnc3)cc2c1Nc1ccc(F)c(Cl)c1 | 14% |
| Ic1cccc(CSc2nnc(-c3ccncc3)o2)c1 | 82% |
| O=C1NC(=O)/C(=C/c2ccc3c(c2)OC(F)(F)O3)S1 | 97% |
| Oc1c2ccccc2c2c3c(cccc13)N=N2 | 86% |
| CO[C@H]1C[C@@H]2CC[C@@H](C)[C@@](O)(O2)C(=O)C(=O)N2CCCC[C@H]2C(=O)O[C@H]([C@H](C)C[C@@H]2CC[C@@H](O)[C@H](OC)C2)CC(=O)[C@H](C)/C=C(\C)[C@@H](O)[C@@H](OC)C(=O)[C@H](C)C[C@H](C)/C=C/C=C/C=C/1C | 106% |
| Cc1cc(Nc2nc(-c3ccccc3)nc3ccccc23)n[nH]1 | 67% |
| COc1cc2ncnc(N3CCN(C(=O)Nc4ccc(Oc5ccccc5)cc4)CC3)c2cc1OC | 117% |
| Cc1nc2cc3nc(-c4cccs4)cnc3cc2n1C | 93% |
| CCC(=O)Nc1ccc2ncnc(Nc3cccc(Br)c3)c2c1 | 102% |
| CC#CC(=O)Nc1cc2c(Nc3ccc(F)c(Cl)c3)ncnc2cn1 | 82% |
| Cn1cnc2cc3c(Nc4cccc(Br)c4)ncnc3cc21 | 106% |
